Consider 3 compounds from PubChem BioAssay (EPA / NIEHS).

Active and inactive are the calls of the source. The calls were made as follows: active = hit-call score of the fitted dose curve at least 0.9, where 1 is the maximum; inactive = score below 0.9.

Common to all, as to details: mRNA level, 48 h; actives raise or lower the signal
Read-out in test [1]: Early growth response protein 1 (EGR1) transcription factor, EGR1 (gene 1958)
In words: LTEA_HepaRG_EGR1: Life Technologies and Expression Analysis (LTEA) Assay for Early growth response protein 1 (EGR1) transcription factor using HepaRG (AID 2283490). In a few lines: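 Differentiated human HepaRG cells in serum-free induction medium were exposed in duplicate for 48 h to eight concentrations (top 100 uM, half-log steps) in 0.5% DMSO. EGR1 mRNA was quantified by qRT-PCR, normalized to ACTB, GAPDH and POLR2A, and fitted bidirectionally versus DMSO.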

Read-out in test [2]: Ezrin (EZR), EZR (gene 7430)
In words: LTEA_HepaRG_EZR: Life Technologies and Expression Analysis (LTEA) Assay for Ezrin (EZR) using HepaRG (AID 2283491). Summed up: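 Gain or loss of EZR mRNA is scored relative to 0.5% DMSO in human HepaRG cultures treated 48 h with test chemicals in duplicate, eight half-log concentrations from 100 uM.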

Read-out in test [3]: Cytochrome P450 3A7 (Homo sapiens) (UniProt P24462)
In words: LTEA_HepaRG_CYP3A7: Life Technologies and Expression Analysis (LTEA) Assay for CYP3A7 using HepaRG (AID 2283492). In a few lines: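 Cells were thawed, plated, cultured 48 h, then treated for a further 48 h with chemicals (eight-point half-log series from 100 uM, 0.5% DMSO). RNA was isolated and CYP3A7 expression quantified by qRT-PCR normalised to ACTB, GAPDH and POLR2A.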

Read-out in the next test: CYP3A5 (gene 1577)
In words: LTEA_HepaRG_CYP3A5: Life Technologies and Expression Analysis (LTEA) Assay for CYP3A5 using HepaRG (AID 2283493). Summed up:
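mRNA induction or loss of CYP3A5 assessed in HepaRG after 48 h dosing, 100 uM top concentration, duplicate wells; TaqMan qRT-PCR with ACTB, GAPDH, POLR2A normalization; 0.5% DMSO as negative control.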

Read-out in test [4]: Fatty Acid-Binding Protein 1 (FABP1), FABP1 (gene 2168)
In words: LTEA_HepaRG_FABP1: Life Technologies and Expression Analysis (LTEA) Assay for Fatty Acid-Binding Protein 1 (FABP1) using HepaRG (AID 2283494). Summed up: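 Differentiated human HepaRG cells were exposed in duplicate for 48 h in serum-free induction medium to 8-point half-log concentration series topping at 100 uM in 0.5% DMSO. FABP1 mRNA measured by TaqMan qRT-PCR, normalized to ACTB/GAPDH/POLR2A; bidirectional fit versus DMSO.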

Read-out in test [5]: Cytochrome P450 4A22 (Homo sapiens) (UniProt Q5TCH4)
In words: LTEA_HepaRG_CYP4A22: Life Technologies and Expression Analysis (LTEA) Assay for Cytochrome P450 4A22 (CYP4A22) using HepaRG (AID 2283495). In a few lines: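 Cryopreserved HepaRG cells, plated and cultured 48 h, then switched to serum-free induction medium and treated 48 h (duplicates, up to 100 uM, half-log steps, 0.5% DMSO). Expression change of CYP4A22 was fitted bidirectionally against vehicle.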

Read-out in test [6]: Cytochrome P450 7A1 (Homo sapiens) (UniProt P22680)
In words: LTEA_HepaRG_CYP7A1: Life Technologies and Expression Analysis (LTEA) Assay for Cytochrome P450 7A1 (CYP7A1) using HepaRG (AID 2283496). Summed up:
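Gene expression endpoint in human HepaRG liver cells treated for 48 h with test chemicals (up to 100 uM, 0.5% DMSO). Values come from bidirectional concentration-response fitting versus DMSO.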

Read-out in test [7]: Glutamate-cysteine ligase catalytic (GCLC), GCLC (gene 2729)
In words: LTEA_HepaRG_GCLC: Life Technologies and Expression Analysis (LTEA) Assay for Glutamate-cysteine ligase catalytic (GCLC) using HepaRG (AID 2283498). In a few lines: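 Differentiated human HepaRG cells, plated 48 h then switched to serum-free induction medium, were exposed in duplicate for 48 h to 8 half-log concentrations topping at 100 uM in 0.5% DMSO. GCLC mRNA was quantified by qRT-PCR against ACTB, GAPDH and POLR2A.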

Read-out in test [8]: growth arrest and DNA damage 45 (GADD45G), GADD45G (gene 10912)
In words: LTEA_HepaRG_GADD45G: Life Technologies and Expression Analysis (LTEA) Assay for growth arrest and DNA damage 45 (GADD45G) using HepaRG (AID 2283499). In a few lines: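 Human hepatic HepaRG line treated 48 h with chemicals (eight concentrations, half-log steps from 100 uM); transcript induction or repression of GADD45G scored by qRT-PCR versus DMSO vehicle.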

Read-out in test [9]: Glutamate-cysteine ligase regulatory (GCLM), GCLM (gene 2730)
In words: LTEA_HepaRG_GCLM: Life Technologies and Expression Analysis (LTEA) Assay for Glutamate-cysteine ligase regulatory (GCLM) using HepaRG (AID 2283500). Summed up: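 Human liver HepaRG cultures receive test chemicals for 48 hours at up to 100 uM in 0.5% DMSO. GCLM expression is measured by qRT-PCR and analysed for increases or decreases against vehicle.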

Read-out in test [10]: Glutathione S-transferase M3 (GSTM3), GSTM3 (gene 2947)
In words: LTEA_HepaRG_GSTM3: Life Technologies and Expression Analysis (LTEA) Assay for Glutathione S-transferase M3 (GSTM3) using HepaRG (AID 2283501). Summed up: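 Changes in GSTM3 expression, an oxidative-stress marker, were scored by bidirectional curve fitting against 0.5% DMSO vehicle. Human HepaRG cultures received chemicals for 48 h in duplicate, highest concentration 100 uM with half-log dilutions.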

Read-out in test [11]: Heat shock 70 kDa protein 1 (HSPA1A), gene 3303
In words: LTEA_HepaRG_HSPA1A: Life Technologies and Expression Analysis (LTEA) Assay for Heat shock 70 kDa protein 1 (HSPA1A) using HepaRG (AID 2283502). Summed up: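 HSPA1A induction in human HepaRG liver cells is measured after 48 h of chemical treatment (100 uM maximum, 0.5% DMSO vehicle). Expression comes from qRT-PCR normalized to endogenous controls.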

Read-out in test [12]: Hypoxia-inducible factor 1-alpha (Homo sapiens) (UniProt Q16665)
In words: LTEA_HepaRG_HIF1A: Life Technologies and Expression Analysis (LTEA) Assay for Hypoxia-inducible factor 1 (HIF1A) Trancription factor using HepaRG (AID 2283503). Summed up: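 HepaRG, 48 h exposure, 8-pt half-log series from 100 uM, 0.5% DMSO vehicle, duplicates. Readout: HIF1A transcript by qRT-PCR (Fluidigm array), housekeeping-normalised. Bidirectional curve fit vs DMSO baseline.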

Read-out in test [13]: 3-Hydroxy-3-Methylglutaryl-CoA Synthase 2 (HMGCS2), HMGCS2 (gene 3158)
In words: LTEA_HepaRG_HMGCS2: Life Technologies and Expression Analysis (LTEA) Assay for 3-Hydroxy-3-Methylglutaryl-CoA Synthase 2 (HMGCS2) using HepaRG (AID 2283504). Summed up: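 Expression of HMGCS2 in human HepaRG liver cells is measured by qRT-PCR 48 h after dosing (highest 100 uM, half-log series, 0.5% DMSO). Values come from bidirectional concentration-response fitting with DMSO as baseline.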

Read-out in test [14]: Insulin Like Growth Factor 1 (IGF1), IGF1 (gene 3479)
In words: LTEA_HepaRG_IGF1: Life Technologies and Expression Analysis (LTEA) Assay for Insulin Like Growth Factor 1 (IGF1) using HepaRG (AID 2283506). In a few lines:
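Using human HepaRG liver cells, IGF1 transcript induction or suppression is measured 48 h after dosing across eight concentrations capped at 100 uM. Values derive from bidirectional concentration-response fitting with DMSO as baseline.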

Read-out in test [15]: Intercellular Adhesion Molecule 1 (ICAM1), ICAM1 (gene 3383)
In words: LTEA_HepaRG_ICAM1: Life Technologies and Expression Analysis (LTEA) Assay for Intercellular Adhesion Molecule 1 (ICAM1) using HepaRG (AID 2283507). Summed up: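 Gain or loss of transcript in HepaRG hepatic cells is quantified by qRT-PCR after 48 h chemical exposure (up to 100 uM, half-log steps), with DMSO as baseline.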

Read-out in test [16]: Insulin-like growth factor-binding protein 1 (IGFBP1), IGFBP1 (gene 3484)
In words: LTEA_HepaRG_IGFBP1: Life Technologies and Expression Analysis (LTEA) Assay for Insulin-like growth factor-binding protein 1 (IGFBP1) using HepaRG (AID 2283508). In a few lines: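 mRNA induction or loss was quantified by qRT-PCR after 48 h chemical exposure of human HepaRG cells, with 0.5% DMSO as vehicle and baseline. Concentration-response over eight points up to 100 uM.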

Read-out in test [17]: Interleukin 6 (IL6), IL6 (gene 3569)
In words: LTEA_HepaRG_IL6: Life Technologies and Expression Analysis (LTEA) Assay for Interleukin 6 (IL6) using HepaRG (AID 2283509). In a few lines:
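Differentiated human HepaRG cells, plated 48 h then switched to serum-free induction medium, were exposed in duplicate for 48 h to eight half-log concentrations up to 100 uM in 0.5% DMSO. IL6 mRNA measured by qRT-PCR, normalized to ACTB/GAPDH/POLR2A.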

Read-out in test [18]: Glutathione S-Transferase (GSTA2), GSTA2 (gene 2939)
In words: LTEA_HepaRG_GSTA2: Life Technologies and Expression Analysis (LTEA) Assay for Glutathione S-Transferase (GSTA2) using HepaRG (AID 2283497). In a few lines:
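Human HepaRG cells, plated 48 h, then exposed in serum-free induction medium for 48 h to eight half-log concentrations up to 100 uM in 0.5% DMSO, duplicate. GSTA2 mRNA by qRT-PCR, normalized to ACTB/GAPDH/POLR2A; bidirectional fit versus DMSO.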

Read-out in another test: HGF (gene 3082)
In words: LTEA_HepaRG_HGF: Life Technologies and Expression Analysis (LTEA) Assay for Hepatocyte Growth Facto (HGF) using HepaRG (AID 2283505). Summed up:
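Gain or loss of HGF mRNA in human HepaRG liver cells after 48 h chemical exposure; eight concentrations up to 100 uM with 0.5% DMSO vehicle, quantified by TaqMan qRT-PCR.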

Hypoxia-inducible factor 1-alpha (Homo sapiens), sequence (Q16665 whole entry, looked up): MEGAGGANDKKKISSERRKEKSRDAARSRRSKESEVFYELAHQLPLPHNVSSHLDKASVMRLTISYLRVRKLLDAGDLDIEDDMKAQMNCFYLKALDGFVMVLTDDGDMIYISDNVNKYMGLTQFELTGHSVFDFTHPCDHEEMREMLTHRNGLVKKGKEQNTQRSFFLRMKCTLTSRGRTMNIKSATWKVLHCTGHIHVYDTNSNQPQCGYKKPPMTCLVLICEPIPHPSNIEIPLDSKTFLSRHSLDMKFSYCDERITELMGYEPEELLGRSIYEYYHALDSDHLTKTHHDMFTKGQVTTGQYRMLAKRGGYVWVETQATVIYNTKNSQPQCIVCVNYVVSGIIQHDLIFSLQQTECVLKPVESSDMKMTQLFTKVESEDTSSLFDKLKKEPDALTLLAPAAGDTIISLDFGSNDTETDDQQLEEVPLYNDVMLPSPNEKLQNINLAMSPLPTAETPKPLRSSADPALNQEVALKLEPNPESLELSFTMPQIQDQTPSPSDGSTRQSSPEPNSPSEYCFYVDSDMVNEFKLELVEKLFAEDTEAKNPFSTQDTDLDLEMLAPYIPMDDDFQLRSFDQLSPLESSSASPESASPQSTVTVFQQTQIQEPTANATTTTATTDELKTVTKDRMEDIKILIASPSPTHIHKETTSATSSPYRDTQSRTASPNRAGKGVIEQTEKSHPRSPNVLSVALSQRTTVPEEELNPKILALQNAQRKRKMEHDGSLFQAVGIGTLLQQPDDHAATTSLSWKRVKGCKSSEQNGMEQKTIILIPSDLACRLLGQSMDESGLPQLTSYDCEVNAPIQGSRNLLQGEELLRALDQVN
Cytochrome P450 3A7 (Homo sapiens), sequence (P24462 whole entry, looked up): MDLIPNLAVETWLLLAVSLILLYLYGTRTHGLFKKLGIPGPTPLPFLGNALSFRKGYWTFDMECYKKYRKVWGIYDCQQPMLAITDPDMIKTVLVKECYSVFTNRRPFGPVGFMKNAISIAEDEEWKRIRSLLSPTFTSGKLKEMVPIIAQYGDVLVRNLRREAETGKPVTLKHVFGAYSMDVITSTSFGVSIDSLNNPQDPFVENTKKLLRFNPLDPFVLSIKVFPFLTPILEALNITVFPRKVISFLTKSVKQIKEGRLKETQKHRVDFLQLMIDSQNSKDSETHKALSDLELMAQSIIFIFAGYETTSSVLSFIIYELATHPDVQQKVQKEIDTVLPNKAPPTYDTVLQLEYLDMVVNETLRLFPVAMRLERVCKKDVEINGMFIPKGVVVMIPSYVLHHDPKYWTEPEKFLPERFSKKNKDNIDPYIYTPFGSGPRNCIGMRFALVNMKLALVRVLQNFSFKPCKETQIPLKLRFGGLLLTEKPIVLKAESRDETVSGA

For orientation: AC50 means the midpoint of the concentration-response curve, whichever way the signal moves. `Cc1occc1C(=O)Nc1ccc(C(=O)N2CCC(F)(F)/C(=C\C(=O)N3CCC(N4CCCCC4)CC3)c3ccccc32)cc1`: the call (in test [1]; in [2]; in [3]; with CYP3A5 (gene 1577); in [4]; in test [7]) was inactive. The compound was called inactive in test [8], in test [9], in [11], in [12] and in test [15]. Besides, the concentration at half-maximal activity (AC50) in [5] is 57.5 µM (active); in test [6] it was 17.2 µM (active); in [10] it was 31.2 µM (active); in test [13] it was 31.2 µM (active); in [14], 5.3 µM (active); in test [16], 46.1 µM (active). Besides, the concentration at half-maximal activity (AC50) in [17] is 51.9 µM (active).
For `Cc1cc2c(cc1C(F)(F)F)N(C(=O)Nc1ccc(Oc3cccnc3C)nc1)CC2`, the outcome in test [1], in [2], in test [3], in [8], in test [9] and in [14] was inactive. For the same compound, the result in test [15], in test [16] and in [17] was inactive. The half-maximal activity concentration (AC50) with CYP3A5 (gene 1577) was 73.1 µM (active); in test [4] it was 11.6 µM (active); in test [5], 29.6 µM (active); in test [6], 46 µM (active); in test [7], 60.7 µM (active); in test [11], 80.9 µM (active). In addition, the AC50 in [12] is 11.3 µM (active); in [13] it was 29.2 µM (active).
Take `COc1ccc2cc(S(=O)(=O)N[C@H](CC(=O)N[C@H](Cc3ccc(CN4[C@H](C)CCC[C@@H]4C)cc3)C(=O)N(C)C(C)C)c3ccc4c(c3)OCO4)ccc2c1`: the AC50 in [1] was 33.3 µM (active); in test [3], 25.2 µM (active); with CYP3A5 (gene 1577), 22.1 µM (active); in test [4], 12.1 µM (active); in [5] it was 2.63 µM (active); in test [18], 81.6 µM (active). Also, the half-maximal activity concentration (AC50) in test [7] was 56.4 µM (active); in test [9], 78 µM (active); in test [10], 22.5 µM (active); in [11], 82.6 µM (active); in test [12], 75.5 µM (active); with HGF (gene 3082), 19.9 µM (active). Besides, the AC50 is 21.2 µM (active) in test [14], 12 µM (active) in test [15], 13 µM (active) in test [16] and 30.9 µM (active) in test [17]. Besides, the call in test [2], in test [8] and in [13] was inactive.
